# Measured values taken from ChEMBL document CHEMBL3433997, “St. Jude Leishmania screening dataset” (2016).
# How the values were obtained:
# Format in all cases: functional
# [1] = target: Solute carrier family 2, facilitated glucose transporter member 1 (Homo sapiens) (UniProt P11166); assay: ST_JUDE_LEISH: Cytotoxicity at 2uM final concentration against transgenic Leishmania Mexicana promastigotes LmGLUT1 that are glucose transport deficient and complemented with the human glucose transporter GLUT1. Activity is measured by DNA content using SYBR green in vitro
# Chain of Solute carrier family 2, facilitated glucose transporter member 1 (Homo sapiens) (P11166 whole entry): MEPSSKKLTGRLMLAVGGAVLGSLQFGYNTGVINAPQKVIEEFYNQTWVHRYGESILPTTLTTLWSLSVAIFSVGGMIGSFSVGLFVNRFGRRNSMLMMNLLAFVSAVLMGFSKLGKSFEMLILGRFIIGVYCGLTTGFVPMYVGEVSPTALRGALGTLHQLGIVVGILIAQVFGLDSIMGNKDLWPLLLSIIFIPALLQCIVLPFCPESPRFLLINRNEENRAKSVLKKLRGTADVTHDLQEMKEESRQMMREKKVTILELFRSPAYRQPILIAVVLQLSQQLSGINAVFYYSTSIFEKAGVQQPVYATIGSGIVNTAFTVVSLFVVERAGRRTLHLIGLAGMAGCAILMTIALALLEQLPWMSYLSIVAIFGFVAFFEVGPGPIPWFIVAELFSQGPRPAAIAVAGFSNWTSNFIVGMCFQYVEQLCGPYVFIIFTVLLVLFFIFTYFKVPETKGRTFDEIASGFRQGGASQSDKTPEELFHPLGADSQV
# [2] = target: Hexose transporter 1 (Plasmodium falciparum) (UniProt O97467); assay: ST_JUDE_LEISH: Cytotoxicity at 2uM final concentration against transgenic Leishmania Mexicana promastigotes LmPfHT that are glucose transport deficient and complemented with the Plasmodium falciparum hexose transporter. Activity is measured by DNA content using SYBR green in vitro
# [3] = target: Glucose transporter (Leishmania mexicana) (UniProt O61059); assay: ST_JUDE_LEISH: Cytotoxicity at 2uM final concentration against transgenic Leishmania Mexicana promastigotes LmGT2 that are glucose transport deficient and complemented with the L. Mexicana glucose transporter 2. Activity is measured by DNA content using SYBR green in vitro
SMILES,inhibition [1] [%],inhibition [2] [%],inhibition [3] [%]
COc1cc2c(cc1OCCN1CCC(N)CC1)N(C(=O)/C=C/c1ccccc1Cl)CC2,11.3,10.8,12.8
O=C(Nc1ccc2c(c1)OCCO2)c1cc(-c2cccnc2)nc2ccc(Cl)cc12,3.75,1.71,0.65
COc1ccc(S(=O)(=O)N(c2cc(Br)cc3c2OCC3)S(=O)(=O)c2ccc(OC)c(N3CCN(C)CC3)c2)cc1N1CCN(C)CC1,0.39,0.62,0.55
COc1ccc2ncc(F)c(NC(=O)C3CCC(NCc4cc5c(F)cccc5[nH]4)CC3)c2n1 (stereo not given),77.5,80.8,77.4
CC(C)CCN1CCC(Oc2ccc(NC(=O)c3ccco3)cc2Cl)CC1,7.85,9.84,5.26
COc1ccc(Cl)cc1N1CCN(CCCNC(=O)c2ccc(-c3nc4cc(Cl)c(F)cc4[nH]3)cc2)CC1,2.81,2.7,3.92
OCCOCn1cnc2cnc(N[C@H]3OC[C@H](O)[C@@H](O)[C@@H]3O)nc21,0.99,2.06,1.69
Oc1ccc(CCNc2nc(NCc3cccc(-c4cc(C(F)(F)F)ccc4Cl)c3)nc(N3CCNCC3)n2)cc1,2.86,1.88,2.82
CC[C@H](C)CNC(=O)c1ccnc(-c2cccc(CN(C)C3CCN(C)CC3)c2)c1,1.42,2.4,2.59
CC(C)NCC(=O)Nc1cccc(C(=O)Nc2cccc(C(F)(F)F)c2)c1,4.13,2.76,-1.8
O=C(N[C@@H](Cc1ccccc1)[C@H](O)CNC1CCOCC1)c1cc(C2CCCC2)cc(N2CCCCS2(=O)=O)c1,3.67,3.81,4.01
O=C(NC1CCCCN(Cc2ccccc2O)C1)c1ccc(Cl)c(Cl)c1 (stereo not given),7.63,5.13,3.76
COc1ccc(NC(=O)c2ccc3[nH]c(-c4ccc(Cl)cc4)cc3c2)cc1OCCN(C)C,2.93,1.88,0.79
Cc1ccc(S(=O)(=O)N2CCCN(C(=O)c3cc(-c4ccccc4)[nH]n3)CC2)cc1,-1.48,0.45,0.04
O=C(Nc1cccc(Cl)c1)OC1CCCN2CCCCC12 (stereo not given),10.8,10.6,9.42
COc1ccc(CC(=O)NC2CCN(c3ccnc4cc(Cl)ccc34)C2)cc1 (stereo not given),-0.54,-0.22,-0.25
COc1ccccc1CCNC(=O)c1cc(Br)cc(N2CCN(c3ccncc3)CC2)c1,1.16,2.75,0.04
O=C(/C=C/c1ccc(Cl)c(Cl)c1)NCCCCCCN1CCCN(C(=O)Nc2cccc(C(F)(F)F)c2)CC1,5.59,4.35,0.59
CCOc1cc(CC)ccc1C1CCN(CCCCNC(=O)c2ccc(NC(=O)c3ccc(Cl)cc3)cc2)CC1,4.23,2.23,4.97
COc1ccc(NC(=O)/C=C/c2cc(F)cc(C(F)(F)F)c2)cc1OCCN(C(C)C)C(C)C,9.32,9.92,6.4
COc1cccc(-c2ccc(C(=O)NCC3CCCN(Cc4cccc(C(F)(F)F)c4)C3)s2)c1 (stereo not given),2.94,-4.36,5.79
O=C(Nc1ccc(-c2nc3cc4ccccc4cc3[nH]2)cc1)c1cccc(Br)c1,3.09,1.07,5.72
CC(C)CCNCc1ccc(OCc2cccc(COc3ccc(CNCCC(C)C)cc3I)c2)c(I)c1,0.58,-0.4,-0.23
CC(=O)c1ccc(NC(=O)C2c3ccccc3C(=O)N(CC(C)C)C2c2cccs2)cc1 (stereo not given),-0.43,0.9,0.34

SMILES,inhibition [1] [%],inhibition [2] [%],inhibition [3] [%]
O=C(Nc1cccc(C(F)(F)F)c1)c1ccc(S(=O)(=O)NC2CCN(CC3CCCCC3)CC2)cc1,1.83,1.62,5.57
c1cc(CNC2CCN(CC3CCCCC3)CC2)cc(-n2ccnc2)c1,-0.57,-0.48,1.45
N=C(N)Nc1nc(-c2cccc(NC(=O)Cc3ccccc3)c2)cs1,2.29,4.02,3.44
O=S(=O)(Nc1cccc(CCN2CCCCC2CCN2CCCC2)c1)c1ccc(Oc2ccccc2)cc1 (stereo not given),-2.34,1.13,-1.81
CCN(CC)CCCNc1ncc2c(-c3ccc(NC(=O)Nc4cc(C(F)(F)F)ccc4F)cc3)nn(C)c2n1,4.51,4.18,4.62
CCOC(=O)c1nc(-c2cc(Cl)nc(Cl)c2)[nH]c1NC(=S)NCCCN1CCOCC1,2.49,1.96,0.84
O=C(Nc1cccc(CN2CCCN(Cc3ccc(O)cc3)CC2)c1)c1ccc2ccccc2c1,4.27,4.08,3.93
CCCCc1ccc2ncc(C(=O)OCC)c(O)c2c1,-1.09,-0.73,-3.16
Cc1noc(C)c1-c1ccc2c(Nc3cccc4c3-c3ccccc3C4=O)c(C(=O)NCc3ccccc3I)cnc2c1,3.15,2.33,6.11
O=C(NCc1ccccc1F)c1ccc(N2CCC(NCc3cccc(-n4cccn4)c3)CC2)cc1,-0.13,3.43,-1.93
CN(C)C(S)=NN=Cc1cccc(O)c1O,6.64,6.87,4.78
N=C(N)CCN(Cc1ccc(Cl)cc1)c1ccc(Cl)cc1,0.7,0.7,0.65
CC(C)Cn1c(N)cc(=O)n(C)c1=O,3.76,3.45,3.72
CC(C)Oc1cc(-c2ccc(S(C)(=O)=O)cc2)nc(N(Cc2cccc(F)c2F)Cc2cccc(F)c2F)n1,-1.85,0.65,-2.49
COc1ccc(C2C(C(=O)Nc3ccc(C)c(F)c3)c3cc(OC)c(OC)cc3C(=O)N2C)cc1 (stereo not given),2.11,3.41,3.34
FC(F)(F)c1ccc(-c2cncc(-c3ccc(C(F)(F)F)cc3)n2)cc1,-1.94,-1.14,-1.64
CC(CNC(=O)[C@H]1CNCCN1C(=O)CCCc1ccccc1)c1ccccc1 (stereo not given in full),0.97,-1.25,-0.23
COc1ccccc1N1CCN(CCCCNC(=O)c2ccc(NC(=O)c3cc4ccccc4o3)cc2)CC1,1.4,1.36,0.06
O=C(NCCc1ccccc1)N(Cc1ccccc1-c1ccc(CNCCc2ccccc2)cc1)C1CCN(Cc2ccccc2)CC1,7.2,8.75,3.55
CC(=O)CC(=O)N1CCN(c2ccccc2)CC1,-0.36,-0.81,-0.35
Cc1c(CN2CCCCC2)cccc1OCCCNc1nc(NCCc2ccc(O)cc2)nc(N2CCNCC2)n1,5.55,2.95,5.43
Oc1ccccc1CNCc1ccc(-c2cnc(N3CCCC(c4ccccc4)C3)nc2)cc1 (stereo not given),3.52,2.64,9.12
Nc1ncc(-c2cc3ccccc3o2)c(N)n1,3.02,2.51,-0.11
CCOC(=O)C1=C(C)N=c2sc(=Cc3cc(Cl)ccc3O)c(=O)n2C1c1ccc2c(c1)OCO2 (stereo not given),0.16,0.7,1.37

SMILES,inhibition [1] [%],inhibition [2] [%],inhibition [3] [%]
Cc1nc2c(-n3cc(Cn4ccnc4)c4ccccc43)ncnc2n1-c1ccc(Cl)cc1Cl,0.32,0.41,-1
O=C(NCc1ccc(Cl)cc1)c1ccc(CN2CCCN(CC3CCCCC3)CC2)cc1,4.46,5.73,5.25
O=C(NCCc1ccccc1)N(Cc1ccccc1-c1cccc(CNCc2ccc3c(c2)OCO3)c1)C1CCN(Cc2ccccc2)CC1,3.72,4.3,3.13
Cc1cccc2nc(-c3ccc(-c4ccc(CNCC(C)C)cc4)cc3)[nH]c12,15.3,13.6,8.18
CCCC(=O)Nc1ccc(OCCCN(Cc2ccccc2C(F)(F)F)c2ccc(C#N)c(C(F)(F)F)c2)cc1,3.53,4.53,4.55
N#Cc1ccc(N(CCOc2ccc(Cl)cc2)Cc2ccccc2C(F)(F)F)cc1C(F)(F)F,-1.04,-1.88,-1.54
CCOCCCNc1ncc(-c2ccsc2)c(-c2nc(C)cs2)n1,8,6.73,7.32
O=C(NCCc1ccccc1F)c1cc(Br)cc(N2CCN(c3ccncc3)CC2)c1,0.33,2.34,-0.08
CC(C)(C)OC(=O)/C=C(\C(=O)OCc1ccc([N+](=O)[O-])cc1)c1csc(NC(c2ccccc2)(c2ccccc2)c2ccccc2)n1,4.04,4.55,3.64
C=CCN1CCC(N(Cc2cccc(Oc3ccccc3)c2)C(=O)C(c2ccccc2)c2ccccc2)CC1,-1.05,-2.14,-2.94
CS(=O)(=O)c1ccc2c(c1)CCN(CCC1CCC(NC(=O)C(=Cc3cccc(C#N)c3)c3ccc(-c4ccccc4)cc3)CC1)CC2 (stereo not given),1.14,2.77,1.15
CC1CCCN(C(=O)C(C)Nc2cc(Cl)ccc2N2CCOCC2)C1 (stereo not given),1.2,1.09,-0.78
CCc1c[nH]c2c(N3CCCS3(=O)=O)cc(C(=O)N[C@@H](Cc3ccccc3)[C@H](O)CNC(C)(C)c3cccc(C(F)(F)F)c3)cc12,-0.71,0.86,0.6
CCN(CC)CCNC(=O)/C(=C/C=C/c1cc2cc(Cl)c(Cl)cc2[nH]1)OC,2.44,-0.18,-1.46
O=C(CCCCCNC(=O)c1ccc(O)c(-c2ccc(Cl)c(Cl)c2)c1)NCCc1ccc(Cl)c(Cl)c1,-0.22,0.09,0.33
CCN1CCC(N(Cc2ccc(-c3ccc(C(F)(F)F)cc3)cc2)C(=O)Cn2c(SCc3ccc(F)cc3)nc(=O)c3c2CCC3)CC1,-0.04,-0.63,-2.05
COc1ccc(F)cc1-c1ccccc1CNC(=O)c1cnn(-c2ccc([N+](=O)[O-])cc2)c1C(F)(F)F,2.16,2.84,4.07
CCN1C(=O)C(=NN=C(S)N2CCCC2)c2ccccc21,-0.3,-1.51,-3.35
COc1ccc(-c2cnc3ccc(NCc4ccc(S(N)(=O)=O)cc4)nn23)cn1,4.78,4.83,5.05
CCCCCNC(=N)N/N=C/c1c[nH]c2ccc(OC)cc12,1.71,3.63,-0.13
O=C(NC1CCC(CCN2Cc3cccc(C(F)(F)F)c3C2)CC1)c1cccc(-c2cccnc2)c1 (stereo not given),3.38,1.73,2.16
C=CCOc1ccc(C2C(C(=O)OC)=C(C)NC3=C2C(=O)c2ccccc23)cc1OC (stereo not given),-0.61,4.51,1.15
